The source of these data is PubChem BioAssay AID588358 (NMMLSC, 2011).

Where “and” joins values, the source holds several entries; their conditions need not be identical. Equal entries are not always repeated. Hit rate of the full screen: of about 310,000 compounds, about 1,500 (0.48%) were called active. The full list was thinned out, with actives kept by preference. Values without a mark were called inactive.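 Rule for the calls: active = binding more than 3 SD below its plate's average and above zero; inconclusive = below that plate limit but binding exactly zero; inactive = the rest.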

Sequence of Desmoglein-3 (Homo sapiens) (P32926 whole entry, looked up): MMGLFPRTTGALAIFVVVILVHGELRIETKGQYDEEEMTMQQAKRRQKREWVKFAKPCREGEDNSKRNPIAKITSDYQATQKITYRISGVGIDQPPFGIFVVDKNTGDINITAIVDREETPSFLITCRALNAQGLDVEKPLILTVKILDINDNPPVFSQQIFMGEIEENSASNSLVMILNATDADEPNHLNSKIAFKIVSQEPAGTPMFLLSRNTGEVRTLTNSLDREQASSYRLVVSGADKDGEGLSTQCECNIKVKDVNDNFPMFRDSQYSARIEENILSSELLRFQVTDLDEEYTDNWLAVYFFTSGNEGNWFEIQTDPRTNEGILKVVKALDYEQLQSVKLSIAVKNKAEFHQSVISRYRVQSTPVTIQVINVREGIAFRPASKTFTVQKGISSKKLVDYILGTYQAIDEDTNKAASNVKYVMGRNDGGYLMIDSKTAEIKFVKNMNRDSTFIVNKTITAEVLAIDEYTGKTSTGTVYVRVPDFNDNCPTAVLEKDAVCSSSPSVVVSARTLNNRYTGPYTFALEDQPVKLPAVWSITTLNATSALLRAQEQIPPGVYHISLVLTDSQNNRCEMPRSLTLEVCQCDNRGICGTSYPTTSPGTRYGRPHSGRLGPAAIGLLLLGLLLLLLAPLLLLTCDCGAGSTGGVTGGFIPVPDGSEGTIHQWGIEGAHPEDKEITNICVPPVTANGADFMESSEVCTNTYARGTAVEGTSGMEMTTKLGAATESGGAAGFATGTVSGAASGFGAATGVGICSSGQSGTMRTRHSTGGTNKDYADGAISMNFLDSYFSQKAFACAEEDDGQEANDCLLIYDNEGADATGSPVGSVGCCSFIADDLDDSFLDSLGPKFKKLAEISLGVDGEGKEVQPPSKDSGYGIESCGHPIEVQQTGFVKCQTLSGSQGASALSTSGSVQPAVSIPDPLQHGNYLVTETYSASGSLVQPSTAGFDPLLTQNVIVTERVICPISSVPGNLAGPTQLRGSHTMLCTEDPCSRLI

This assay has as its target Desmoglein-3 (Homo sapiens) (UniProt P32926). Put plainly: inhibitors of pemphigus antibody binding to DSG3, primary screen, biochemical, bead-based, flow cytometry, scFv-GFP (AID 588358). As to conditions: DSG3-coupled beads, scFv-anti-DSG3-GFP binding, at 10 µM, stronger effect = lower value. A general note: In flow cytometry, cells or beads pass a laser one at a time.
On to `O=C(Nc1cccc(-n2cnnn2)c1)c1cccnc1`, for which the binding (percent of control) was 104%. Turning to `COCCn1c(C)cc(C2=NNC(=Nc3ccc(F)cc3)SC2)c1C`, the binding (percent of control) was 76.6% (active).

For `CCCc1ccc(S(=O)(=O)N2CCN(C(=O)c3cc(C)on3)CC2)cc1`, the binding (percent of control) was 96.3%. With `O=S(=O)(c1ccc(-c2ccccc2)cc1)N1CCCC1`, the binding (percent of control) was 95.9%. `CCc1cccc(CC)c1NC(=S)NCc1ccc2[nH]c(C)cc2c1`: the binding (percent of control) is 78.1%. Then `C[C@H](O)[C@@H]1C(=O)N2CCc3c([nH]c4ccccc34)[C@@H]2C[C@@H]1N(C)C(=O)Nc1ccc(F)cc1`, with 109%; and `O=C(O)c1ccccc1CSc1nc2ccccc2s1`, with 116%. In the case of `Cc1cc(-c2ccc(S(=O)(=O)N3CCN(c4cccc(C(F)(F)F)c4)CC3)s2)on1`, the binding (percent of control) is 80%. With `CCSc1nnc(SCC(=O)NNC(=O)c2ccccc2F)s1`, the binding (percent of control) was 115%. On to `Cc1ccc(-c2nc3ccc(Cl)cn3c2Cc2ccccc2)cc1`, for which the binding (percent of control) is 111%. `CC(C)c1ccc(NC(=O)C2CCCN(S(=O)(=O)c3cccnc3)C2)cc1` (configuration not stated): the binding (percent of control) is -3.9% (active). In the case of `Cc1ccc(Cc2c(-c3ccc(C)cc3)nc3c4ccccc4ccn23)cc1`, the binding (percent of control) is 109%.

With `Cc1[nH]c2ccccc2c1C(=O)C(=O)NCc1nnnn1-c1cccc(F)c1`, the binding (percent of control) was 110%. For `COC(=O)c1ccc(CNC(=O)C2CCC(=O)N(Cc3cccc(F)c3)C2)cc1` (configuration not stated), the binding (percent of control) was 97%. As to `CCOC(=O)c1c(NC(=O)COC(=O)c2ccc(S(=O)(=O)C(F)F)cc2)sc(C(=O)N(C)C)c1C`, the binding (percent of control) was 100%. Take `CN(Cc1ccccc1)C(=O)CCC1CCN(C(=O)c2ccco2)CC1`: the binding (percent of control) was 91.8%. Then `O=[N+]([O-])c1ccc(C(S(=O)(=O)Cc2ccccc2)S(=O)(=O)Cc2ccccc2)cc1`, with 100%; and `Cc1ccc(S(=O)(=O)c2nc(NCCCn3ccnc3)sc2Cl)cc1`, with 98.5%; and `N#Cc1ccc(COC(=O)Cn2nnc(-c3ccccc3)n2)cc1`, with -1.31% (active). With `C[C@@H]1CN([C@@H](C)CO)C(=O)CCCn2nncc2CO[C@H]1CN(C)Cc1ccc(C(F)(F)F)cc1`, the binding (percent of control) is 103%.

On to `CCN1CCN(CCNC(=O)c2ccc3c(c2)NC(=O)/C(=C\c2cccc(Cl)c2)S3)CC1`, for which the binding (percent of control) is 106%. Then `CCOc1cc(N2CCOCC2)c(OCC)cc1NC(=O)C1=NN(c2cccc(C)c2)C(=O)CC1`, with 102%; and `CNC(=O)c1ccc(CN(C)C(=O)c2cc(C3CC3)nc3c2cnn3C(C)C)cc1`, with 105%; and `S=c1[nH]nc(-c2cc(-c3ccccc3)n[nH]2)n1/N=C/c1c2ccccc2cc2ccccc12`, with 82.6% (active). With `Cc1ccc(NC(=O)c2sc3nc(N)c(C#N)cc3c2N)cc1`, the binding (percent of control) was 99.5%. As to `CCCCN(C(C)=O)c1ccc2c(c1)C1CC2CCN1Cc1ccccc1` (configuration not stated), the binding (percent of control) is 101%. Then `C=CC1=C(C(=O)O)N2C(=O)[C@@H](NC(=O)/C(=N\OCC(=O)O)c3csc(N)n3)[C@H]2SC1`, with 71% (active). In the case of `CC1(c2cccc(Br)c2)NC(=O)N(CC(=O)NCCC2=CCCCC2)C1=O` (configuration not stated), the binding (percent of control) is 99.5%. Turning to `N#CCCN(C(=S)Nc1ccc(Cl)c(Cl)c1)C1CCCCC1`, the binding (percent of control) was 105%. For the compound `CCOC(=O)C1CCN(C(=O)c2ccc3c(=O)n4nc(Nc5ccccc5CC)sc4nc3c2)CC1`, the binding (percent of control) was 104%. With `CCC(=O)Nc1ccc(Nc2nc(Cl)nc(Nc3ccc(NC(=O)CC)cc3)n2)cc1`, the binding (percent of control) was 81.3% (active).

As for `O=S(=O)(c1ccc(Br)cc1)c1nc(-c2ccccc2)oc1NCc1cccnc1`, the binding (percent of control) was 78.8%.

On to `COc1cc(/C=C2\SC(=S)N(Nc3ncc(C(F)(F)F)cc3Cl)C2=O)cc(OC)c1OC`, for which the binding (percent of control) was 87.8% (active).

For the compound `Cn1nc(N)c2ncc(C(Cl)(Cl)Cl)nc21`, the binding (percent of control) is 100%.

Consider `CCCCN1C[C@H](c2ccc(Br)cc2)[C@@H](CC(=O)Nc2ccc(Br)cc2)C1=O`, for which the binding (percent of control) is 102%. Consider `O=C(NCCS(=O)(=O)N1CCN(c2ccccc2)CC1)c1cc(=O)c2ccccc2o1`, for which the binding (percent of control) was 99.7%. On to `CNS(=O)(=O)c1ccc(NC(=O)Nc2ccc3c(c2)OCO3)cc1`, for which the binding (percent of control) was 66.6% (active).

For the compound `Cc1cc(Nc2ccc(C)c(C)c2)n2ncnc2n1`, the binding (percent of control) was 95%. For `NS(=O)(=O)c1ccc(NC(=O)COC(=O)c2cc3ccccc3oc2=O)cc1`, the binding (percent of control) is 9.15% (active). With `CCOC(=O)c1cc(-c2sc(NC(=O)c3ccccc3)nc2C)n(Cc2ccccc2)n1`, the binding (percent of control) was 101%. `COc1cccc(OC)c1C(=O)Nc1sc2c(c1C(N)=O)CCCC2`: the binding (percent of control) was 109%.

For `CCOC(=O)c1c(S(=O)(=O)Nc2cccc(Cl)c2)c(C)n(C)c1C`, the binding (percent of control) was 52% (active).

Turning to `COc1ccc(/C=C2\SC(=S)N(CCCC(=O)NC3CCCC3)C2=O)cc1OC`, the binding (percent of control) was 109%.

Consider `Nc1nc(SCC(=O)N2CCN(S(=O)(=O)c3ccc(Cl)cc3)CC2)n[nH]1`, for which the binding (percent of control) is 104%. Then `COc1cc2c(=O)n(C)c3ccccc3c2cc1OC`, with 103%. Take `COc1ccc2nc(-c3ccccn3)ccc2c1`: the binding (percent of control) is 101%.

On to `Cc1ccc(OCCNC(=O)CCNS(=O)(=O)c2ccc(Br)cc2)cc1`, for which the binding (percent of control) was 107%.

In the case of `Fc1ccccc1/C=N/n1c(-c2cccnc2)n[nH]c1=S`, the binding (percent of control) is 104%. As for `Cc1onc(-c2ccccc2)c1-c1nnc(COC(=O)c2ccc(N(C)C)cc2)o1`, the binding (percent of control) was 109%. Then `C/C(=N\NC(=S)Nc1ccc(C)cc1)c1cc2ccccc2o1`, with 83.6% (active); and `O=C(c1cc(-c2ccc(F)cc2)on1)N1CCN(c2ccc(F)cc2)CC1`, with 91%. Then `COc1ccc(CCNC(=S)N2CCN(S(=O)(=O)c3ccc(Cl)cc3)CC2)cc1`, with 106%. As for `CCOc1ccc(/C=C2\SC(=S)N(NC(=O)c3ccncc3)C2=O)cc1OC`, the binding (percent of control) is 106%. `COc1ccc(C(C)(C)C)cc1NC(=O)CN(C)C1=NS(=O)(=O)c2ccccc21`: the binding (percent of control) was 104%. In the case of `O=C(CCN1CCCCC1)Nc1ccc(F)c(F)c1`, the binding (percent of control) was 94.7%.

As to `Cc1cc2cc(CNC(=O)c3cccs3)ccc2[nH]1`, the binding (percent of control) is 80.6% (active). Then `c1ccc(CNCc2ccc(CNCc3ccccc3)cc2)cc1`, with 102%; and `CCc1ccccc1NC(=O)CN1CCN(C(=O)c2cc(C3CC3)nn2-c2ccccc2)CC1`, with 106%. `CC1(C)CN(Cc2cccnc2)C(=O)[C@H]1CC(=O)Nc1ccc(Br)cc1`: the binding (percent of control) is 96.8%. Consider `COc1ccc(N(CC(=O)NCCSCc2cccc(Cl)c2)S(C)(=O)=O)cc1`, for which the binding (percent of control) was 104%. For `O=C(CC(=O)c1cccnc1)c1ccccc1`, the binding (percent of control) was 66.2% (active). Consider `Cc1cc(C)cc(NC(=O)COc2coc(CN3CCN(c4ccccc4)CC3)cc2=O)c1`, for which the binding (percent of control) was 104%.

`O=C(c1cc(-c2ccc(Cl)cc2)on1)N1CCN(c2ccccc2)CC1`: the binding (percent of control) is 24.2% (active). On to `Cc1nc(-c2ccccc2)sc1C(=O)/C=C/N(C)C`, for which the binding (percent of control) is 97.8%. `COCC1CCCCN1C(=O)c1cc(COc2ccc(C)c(C)c2)on1` (configuration not stated): the binding (percent of control) is 101%. For the compound `COCOCCn1cc(CN2CCS(=O)(=O)N(Cc3ccc(-c4ccc(OC)cc4)cc3)C(CC(C)C)C2=O)nn1` (configuration not stated), the binding (percent of control) is 103%. `C[C@@H]1CN([C@@H](C)CO)C(=O)c2cc(Br)cnc2O[C@H]1CN(C)Cc1ccc(-c2ccccc2)cc1`: the binding (percent of control) was 101%.

Consider `CO/N=C(\C(=O)N[C@@H]1C(=O)N2C(C(=O)O)=C(COC(C)=O)CS[C@H]12)c1csc(N)n1` (stereo in doubt), for which the binding (percent of control) was 100% and 106%. As for `O=C(O)c1ccc(NN=CC2=C(N3CCOCC3)/C(=C/c3ccccc3)CC2)cc1`, the binding (percent of control) is 109%. `O=C(OCc1cn([C@H]2C[C@H](c3ccccc3)N(C(=O)c3cccs3)C[C@@H]2O)nn1)c1ccccc1`: the binding (percent of control) was 106%.

Consider `COc1cccc(NC(=O)Nc2ccc(F)cc2)c1`, for which the binding (percent of control) is 99.8%. On to `COc1ccc(N2CCN(c3ccc([N+](=O)[O-])cc3Cl)CC2)cc1`, for which the binding (percent of control) was -9.48% (active). Then `O=C(c1ccc(N2CCCC2=O)cc1)N1CCN(c2ccc(C(F)(F)F)cc2[N+](=O)[O-])CC1`, with 99%; and `CC(=O)Nc1ccc(C=Cc2ccc([N+](=O)[O-])cc2)cc1`, with 101%; and `CC1CCCN(S(=O)(=O)c2ccc(-c3ccc(=O)[nH]n3)o2)C1` (configuration not stated), with 49% (active). Then `CCC(Oc1ccccc1)C(=O)OCC(=O)Nc1c(C)nn(-c2ccccc2)c1C` (configuration not stated), with 106%; and `Cc1ccc(NS(=O)(=O)c2ccc(-c3ccc(=O)[nH]n3)o2)c(C)c1`, with 102%; and `COc1ccc(-c2nn(-c3ccccc3)cc2/C=C2/SC(=S)N(CCCC(=O)O)C2=O)c(C)c1`, with 104%.

As to `O=c1[nH]c(-c2cccs2)nc2ccccc12`, the binding (percent of control) is 98.9%. Regarding `COc1cc2ccccc2cc1C(=O)Nc1ccc(NC(=O)c2cccs2)cc1`, the binding (percent of control) is 87.2%. Then `C=CCn1nc(C(=O)OCC)cc1-c1sc(NC(=O)c2ccccc2)nc1C`, with 102%; and `Cc1nnc(SCC(=O)Nn2cnnc2)s1`, with 89.8% (active). Take `CCN(CC)C(=O)C1=C(C)N(Cc2ccccc2)C(=O)C(CC(=O)NC(c2ccccc2)c2ccccc2)C1` (configuration not stated): the binding (percent of control) is 107%. Take `CCOC(=O)c1cc2cc3ccccc3cc2oc1=O`: the binding (percent of control) was 105%. Then `COCCn1cnc2c1c(=O)n(Cc1ccc(Br)cc1)c(=O)n2Cc1ccccc1`, with 125%; and `COc1ccc(-c2noc(CNC(=O)C(C)Oc3ccccc3)n2)cc1` (configuration not stated), with 109%.

Regarding `Cc1cc(C)n(-c2ccc(C(=O)O)cc2[N+](=O)[O-])n1`, the binding (percent of control) was 102%.
